Data as given in PubChem BioAssay (NCI).
Compounds without any hit were thinned out: in the full panel of roughly 79,000, 15% have a hit. Activity calls are given as the source filed them. Rule as the data show it: active = growth inhibition above about 70%; inactive = the rest.

Assay: NCI Yeast Anticancer Drug Screen. Data for the mlh1 strain (AID 171);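 also: 0% = growth of vehicle-treated control cultures of the same strain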
Details: S. cerevisiae mlh1 strain growth inhibition, hits give high values
Experimental: Growth inhibition of yeast strains with defined genetic alterations is measured as a screen for potential anti-cancer activity. Selected strains with alterations in DNA damage repair or cell cycle control were exposed to compounds and growth inhibition was measured relative to vehicle treated controls. The strain used in this assay is mlh1

Measured: growth inhibition

Cc1cccc2c1nc1ccc(Cl)cc1[n+]2C
inactive: at 1.2 µM -3% | at 3.7 µM 7%
active: at 11.0 µM 82% | at 33.0 µM 97% | at 100.0 µM 97%

COC(=O)CC1(O)C(/C=C/c2ccccc2)C(C(=O)OC)C(=O)C(C(=O)OC)C1C(=O)OC (stereo not given)
inactive: at 1.2 µM 1% | at 3.7 µM -1% | at 11.0 µM 0% | at 33.0 µM 1% | at 100.0 µM 5%

O=C(O)c1ccc(N2C(=O)C=CC2=O)cc1
inactive: at 1.2 µM -2% | at 3.7 µM 5% | at 11.0 µM 10% | at 33.0 µM 25% | at 100.0 µM 61%

CCCCN(CCCC)C(=O)/C=C/c1ccccc1
active: at 100.0 µM 85%
inactive: at 1.2 µM -9% | at 3.7 µM -4% | at 11.0 µM -5% | at 33.0 µM 18%

CCCCCCSc1ncnc2[nH]ncc12
inactive: at 1.2 µM -1% | at 3.7 µM -1% | at 11.0 µM -2% | at 33.0 µM -2% | at 100.0 µM -3%

CCCCCCCCCCCC(O)S(=O)(=O)O (stereo not given)
inactive: at 1.2 µM 0% | at 3.7 µM 0% | at 11.0 µM -2% | at 33.0 µM 3%
active: at 100.0 µM 94%

COc1ccc(C2C3=C(COC3=O)OC(C)(C)Oc3cc4c(cc32)OCO4)cc1OC (stereo not given)
inactive: at 1.2 µM -11% | at 3.7 µM 0% | at 11.0 µM 6% | at 33.0 µM 57%
active: at 100.0 µM 94%

Nc1nc(N)c2nc(CNc3ccc(C(=O)NC(CCC(=O)O)C(=O)O)cc3F)cnc2n1 (stereo not given)
inactive: at 1.2 µM 16% | at 3.7 µM 10% | at 11.0 µM 8% | at 33.0 µM 29% | at 100.0 µM 46%
